# Screening data as filed in PubChem BioAssay.
# Tg IFNy HTS = T. gondii growth inhibition with IFN-gamma, primary screen, cell-based; AID 1259416, 2018; activity change, negative = inhibition, % (concentration not given with the values); 69,000 compounds, 3.8% hits; Toxoplasma gondii growth in IFN-gamma-treated host cells; hits give low values; in the data active = activity change below about -70%, passing the limit was not always enough;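 also: host cells are HeLa cells infected with Toxoplasma gondii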
# A number is an active result; n = inactive; ! = not active in a repeat. This excerpt belongs to a sample that is enriched for hits.
SMILES,Tg IFNy HTS
O=C(c1ccc2c(c1)OCO2)N1CCc2c([nH]c3ccccc23)C1c1ccc(F)cc1 (stereo not given),-109
Cc1cc(F)ccc1NC(=O)c1cncc(NS(=O)(=O)c2ccc(Br)cc2)c1,n
Cc1ccc(S(=O)(=O)N2CCC3(CC2)Nc2ccc(C)c(C)c2-n2cccc23)cc1C,n
Cc1ccc(C(=O)CSc2nnc(-c3ccncc3)n2C)cc1,n
CC(=O)N1CCC2(CC1)CCN(C(=O)c1cc(C)n(C)n1)C2,n
CC(C)[C@H]1CN(Cc2ccco2)CCN1C(=O)c1ccc(Cn2cccn2)o1,n
O=C(O)Cn1c2c(c3ccccc31)CCC2,-92
CCCCN(CCCC)c1ncnc2c1sc1nc3c(cc12)COC(C)(C)C3,-103.4
COc1cccc(-c2nc3c(s2)CN(S(=O)(=O)c2cc(C)ccc2C)CC3)c1,-101.9
CCc1[nH]c2ccc(CNC(=O)C(=O)N3CCOCC3)cc2c1C,n
COc1ccc(S(=O)(=O)N2CCC3(CC2)Nc2ccccc2-n2cccc23)cc1Cl,n
Cc1c(CN2CCC3(CC2)C(=O)N(Cc2ccccn2)C(=O)N3Cc2ccccc2)cnn1C,n
Cc1ccc(-c2nnc(-c3nc(NCCc4cccs4)c4ccccc4n3)o2)cc1,n
O=C(c1cnccn1)N1CCC(c2nc3ccc(-c4cccc(F)c4)cn3n2)CC1,-72
CN1CCC(CN(C)C(=O)c2cccnc2N2CCN(C(=O)c3ccco3)CC2)C1 (stereo not given),n
CCn1c(C2CCCN(C(=O)Cc3ccc4c(c3)OCO4)C2)nn(C)c1=O (stereo not given),n
CN(C)c1nc2ccccc2cc1CN(Cc1ccncc1)C1CC(C)(C)NC(C)(C)C1,n
COC(=O)C(Cc1ccc(OCCn2c(=O)sc3cc(C(=O)c4ccccc4)ccc32)cc1)C(=O)OC,-87
N#CCCn1nc(-c2cccnc2)oc1=O,n
CN1[C@@H]2CC[C@H]1CC(OC(=O)c1c[nH]c3ccccc13)C2 (stereo not given in full),n
CCOC(=O)c1cnc2ccc(C(=O)OC)cc2c1Nc1ccc(C(=O)O)cc1,n
COc1cc2ncc(-c3ccccc3)nc2cc1OC,-84.7
Cc1cc(C)n(Cc2nc(-c3ccc(NC(=O)Cc4ccccc4F)cc3)oc2C)n1,n
O=C(COc1ccc(Cl)cc1)N1CCC2(CC1)Nc1ccc(Cl)cc1-n1cccc12,n
O=C(CCC1C(=O)Nc2ccccc21)NCc1cc(Cl)c2c(c1)OCCCO2 (stereo not given),n
SMILES,Tg IFNy HTS
CN=C1Sc2nc3c(cc2CN1C1CCCCC1)c(C(C)(C)C)nn3-c1ccccc1,-84.5
COc1cccc(N(Cc2nc(-c3cccc(C)c3)oc2C)S(=O)(=O)c2ccc(C)cc2)c1,n
CC(=O)N1CCCC[C@@H]2[C@H]1[C@@H](c1ccccc1)CCN2C(=O)Cn1cc(C)nn1,n
CCO[C@H]1CN(C(=O)c2ccnnc2)[C@H]2COC[C@@H]12,n
NC(=O)c1csc(-c2cccc(C(=O)O)c2)n1,n
COc1ccc(NC(=O)c2ccc(-n3c(C)ccc3C)cc2)c(OC)c1,n
Cc1oc(C2CCN(C(=O)c3ccc(C#N)cc3)CC2)nc1C(=O)N(C)C,n
Cc1ccc(-c2nc3c(s2)CN(S(=O)(=O)c2ccc(Cl)cc2)CC3)cc1,n
CCN(CC)C(=O)CSc1nnc2c(n1)[nH]c1ccc(C)cc12,n
Cc1c(C)c(C)c(CSCc2c(C)c(C)c(C)c(C)c2C)c(C)c1C,n
CCOc1cccc(C2c3[nH]c4ccccc4c3CCN2C(=O)c2ccccc2OC)c1 (stereo not given),-105
Cc1ccc(C2c3[nH]c4ccccc4c3CCN2C(=O)c2cccc(F)c2)cc1 (stereo not given),-128.6
COCC(=O)N[C@H]1CN(Cc2scnc2C)C[C@H]2CCCO[C@H]21,-81.2
O=C(O)c1ccc2nc(-c3ccccn3)[nH]c2c1,n
c1ccc(-c2nnc(-c3nc(NCCN4CCOCC4)c4ccccc4n3)o2)cc1,n
CCc1ncc(-c2c(-c3ccccc3)ncn2Cc2ccccc2F)cn1,n
Cc1ccc(C2(O)CCN(C(=O)C(C)Cn3cncn3)CC2)nc1 (stereo not given),n
O=C(CCN[C@H]1c2ccccc2C[C@H]1O)Nc1nnc(C2CC2)s1,n
Cc1cccc(CN2CC[C@]3(CCC[C@@H]3C(=O)N3CCOCC3)C2)n1,n
CCOC(=O)C1CCN(C(=O)Cn2cccc2-c2nc(-c3ccc(C)cc3)cs2)CC1,n
CCc1nc(SCC(=O)N2CCc3[nH]nc(-c4ccccc4)c3C2)n[nH]1,n
Cc1ccccc1CC(=O)N1CCC2(CC1)NC(=O)c1cc(F)ccc1N2C,n
Cc1ccc(OCc2nc(Cc3nc(-c4ccccc4)oc3C)no2)cc1,n
CN(C)c1ncc(CN2CCC(C3CCCCN3S(C)(=O)=O)CC2)cn1 (stereo not given),n
Cc1ccc(Nc2nc3nonc3n3cnnc23)cc1Cl,-106
SMILES,Tg IFNy HTS
COCCn1c(C(=O)NCC2CCCO2)cc2c1c1ccccc1n2C(C)C (stereo not given),n
O=C(CC(=O)C(F)(F)F)c1cccnc1,n
CCOC(=O)CNCCC(=O)c1ccc(OC)cc1,n
COc1cc(C(=O)N2CCC3(CC2)NC(=O)c2ccc(F)cc2N3C)cc(OC)c1OC,n
COCCn1c(-c2ccc(OC)cc2)cnc1SCC(=O)Nc1ccc(C)c(Cl)c1,-90.1
COc1ccccc1C(=O)N1CCc2c([nH]c3ccccc23)C1c1ccc(Cl)cc1 (stereo not given),n
O=C(c1nc2ccc(Cl)cn2c1CN1CC=CC1CO)N1CCCCCCC1 (stereo not given),n
O=C(O)CN1CCC2(CC1)CCN2c1ncccn1,n
COc1ccc(-c2nnc(-c3nc(NCc4ccccc4C)c4ccccc4n3)o2)cc1,n
O=C(O)/C=C/c1ccc(-c2ccc(O)c(C34CC5CC(CC(C5)C3)C4)c2)cc1,-79
Cc1ccc(CNC(=O)CN2C(=O)CCc3cc(S(=O)(=O)N4CCCC4)ccc32)o1,n
O=C1C(=O)N2C(=C1C(=O)N1CCOCC1)c1ccccc1CC21CCCCC1,-96
CN(Cc1cncnc1)[C@H]1CN(S(C)(=O)=O)[C@H]2CCCO[C@@H]12,n
CC(C)(C)C(=O)Nc1ccc(-c2nc(-c3ccccc3)co2)cc1,n
COc1ccc2[nH]cc(C3N4CC5(C)CN3CC(C)(C4)C5=O)c2c1 (stereo not given),n
CCO[C@H]1CN(S(=O)(=O)c2cn(C)cn2)[C@H]2COC[C@@H]12,n
Fc1ccc(CSc2nc(Nc3ccc(F)cc3)c3ccccc3n2)cc1,n
CCN1c2cc(C)ccc2-n2cccc2C12CCN(S(=O)(=O)c1c(C)cc(C)cc1C)CC2,-118
Cc1csc(-c2ccc(N3CCN(C(=O)c4cc5ccccc5[nH]4)CC3)nc2)n1,n
CS(=O)(=O)NC1CCOC2(CCN(Cc3cccs3)CC2)C1 (stereo not given),n
C=CCN(CC=C)C(=O)Nc1ccc2nsnc2c1,-81
CC(C)CC(=O)Nc1ccc2c(c1)CCC(=O)N2CC(C)C,n
Cc1ncsc1CCN(C)C1CCN(S(C)(=O)=O)CC1,n
COc1ccc(C(=O)O/N=C2\CCSc3ccc(F)cc32)cc1,n
CCn1nnc2c1CCN(Cc1c(C)noc1C)C2COC (stereo not given),n
COc1ccc(-c2nc(Cn3nnc(-c4nc(-c5cccc(F)c5)no4)c3C)c(C)o2)cc1,n
NCC(=O)Nc1ccc(-n2nc(C(F)(F)F)cc2-c2ccc3c(ccc4ccccc43)c2)cc1,-87
Cc1nc2nc[nH]n2c(=O)c1CC(=O)Nc1ccc2c(c1)CN(Cc1ccccc1)C2,n
COc1ccc(CC(=O)Nc2ccc(-c3nc(Cn4nc(C)cc4C)c(C)o3)cc2)cc1,n
Cc1cc(C)c(S(=O)(=O)N2CCc3nc(-c4ccccc4)sc3C2)c(C)c1,n
